Records with an inconclusive call do not appear. Values without a mark were called inactive. The source made the active and inactive calls. The call rests on the fitted dose curve; in most records, active means well fitted cell-killing curve with a large enough effect; inconclusive means small, poorly fitted or top-dose-only effect, or effect the other way; inactive means no such curve, though single readings can be large or run the other way.
assay: Quantitative High-Throughput drug screen in 47 multiple myeloma cell lines against the NCATS MIPE library collection: XG6_PLB cell viability assay (AID 1919865); conditions: XG6 myeloma viability, CellTiter-Glo ATP luminescence, 48 h; series mostly up to 45.8 µM; viability (% of control): at the top concentration; further: nearly all actives have a fitted effect of over 40% in size
Method in brief: (§1)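 Inhibition of viability over 48 h was scored by ATP content (CellTiter-Glo) in 500-cell wells. Zero and full viability were defined by media-only and DMSO-only wells.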
Potency means the concentration at half of the fitted maximal effect.

Row | SMILES | Potency
1 | CNC(=O)[C@H](Cc1ccccc1)NC(=O)[C@H](CC(C)C)[C@H](CSc1cccs1)C(=O)NO | 7.43 µM (active)
2 | CCOC(=O)c1c(CSc2ccccc2)n(C)c2cc(Br)c(O)c(CN(C)C)c12 | 14.8 µM (active)
3 | COc1cc([C@H]2Oc3cc([C@H]4Oc5cc(O)cc(O)c5C(=O)[C@H]4O)ccc3O[C@H]2CO)ccc1O | 14.8 µM (active)
4 | CO[C@H]1O[C@@H]2O[C@@]3(C)CC[C@@H]4[C@@H](C)CC[C@@H]([C@H]1C)[C@@]24OO3 | 2.64 µM (active)
5 | C[C@@H](N)c1ccc(C(=O)Nc2ccnc3[nH]ccc23)cc1 | 20.9 µM (active)
6 | C#C[C@]1(O)CC[C@H]2[C@H]3CCc4cc(OC)ccc4[C@H]3CC[C@@]21C | 16.6 µM (active)
7 | NC(=O)c1noc([C@H](CCCC2CCCCC2)CC(=O)NO)n1 | 23.5 µM (active)

assay: Quantitative High-Throughput drug screen in 47 multiple myeloma cell lines against the NCATS MIPE library collection: XG1_PLB cell viability assay (AID 1919866); conditions: CellTiter-Glo ATP, 48 h; series mostly up to 45.8 µM; viability: at the top concentration; further: nearly all actives have a fitted effect of over 35% in size
Method in brief: as §1

Row | SMILES | viability | Potency
8 | Cc1ccc2c(c1)C(=O)[C@]1(O)CCN(c3ccccc3)C1=N2 | 118% | 
9 | CCc1cccc(CC)c1NC(=O)N1Cc2[nH]nc(NC(=O)c3ccc(N4CCN(C)CC4)cc3)c2C1 |  | 0.935 µM (active)
10 | COc1cc(N2CCN(C)CC2)ccc1Nc1nc(N)c(C(=O)c2c(Cl)cccc2Cl)s1 |  | 23.5 µM (active)
11 | Nc1ncnc2c1ncn2[C@@H]1O[C@H](CO)[C@@H](O)[C@@H]1O |  | 0.935 µM (active)
12 | C#CCN(C)CC1=Cc2ccccc2Oc2ccccc21 | 88.9% | 
13 | c1cc(OCCN2CCCCC2)cc(-c2n[nH]c3ccc(-c4ncn[nH]4)cc23)c1 |  | 8.33 µM (active)
14 | CN[C@@H]1CN(c2ccc3c(=O)c(C(=O)O)cn(-c4nccs4)c3n2)C[C@@H]1OC |  | 7.24 µM (active)
15 | CNc1nc(Nc2ccc(C(=O)N3CCOCC3)cc2OC)ncc1Cl |  | 16.6 µM (active)
16 | COc1ccc2c(c1)CC[C@H]1[C@@H]2CC[C@]2(C)[C@@H](NCCCCCCN3C(=O)C=CC3=O)CC[C@H]12 | 125% | 
17 | CO[C@H]1C=CO[C@@]2(C)Oc3c(C)c(O)c4c(O)c(c(C=NN5CCN(C)CC5)c(O)c4c3C2=O)NC(=O)C(C)=CC=C[C@H](C)[C@H](O)[C@@H](C)[C@@H](O)[C@@H](C)[C@H](OC(C)=O)[C@H]1C | 104% [at 15.3 µM] | 
18 | CNC(=O)[C@H](Cc1ccccc1)NC(=O)[C@H](CC(C)C)[C@H](CSc1cccs1)C(=O)NO |  | 9.35 µM (active)
19 | O=C(O)Cc1cccc(OCCCN(Cc2cccc(C(F)(F)F)c2Cl)CC(c2ccccc2)c2ccccc2)c1 |  | 20.9 µM (active)
20 | CCC[C@@H](NC(=O)[C@@H]1[C@H]2CCC[C@@H]2CN1C(=O)[C@@H](NC(=O)[C@@H](NC(=O)c1cnccn1)C1CCCCC1)C(C)(C)C)C(=O)C(=O)NC1CC1 |  | 14.8 µM (active)
21 | COc1cc([C@H]2Oc3cc([C@H]4Oc5cc(O)cc(O)c5C(=O)[C@H]4O)ccc3O[C@H]2CO)ccc1O |  | 16.6 µM (active)
22 | CO[C@H]1O[C@@H]2O[C@@]3(C)CC[C@@H]4[C@@H](C)CC[C@@H]([C@H]1C)[C@@]24OO3 |  | 2.96 µM (active)
23 | CC(=O)OCC(=O)[C@@]1(O)CC[C@H]2[C@@H]3CCC4=CC(=O)C=C[C@]4(C)[C@@H]3[C@@H](O)C[C@@]21C | 109% | 
24 | C#C[C@]1(O)CC[C@H]2[C@H]3CCc4cc(OC)ccc4[C@H]3CC[C@@]21C |  | 14.8 µM (active)
25 | NC(=O)c1noc([C@H](CCCC2CCCCC2)CC(=O)NO)n1 |  | 16.6 µM (active)
